High-throughput results (PubChem BioAssay)
Rows were chosen to be rich in hits. Some 4.6% of all compounds tested hit in one or more screens of this group.
hcDAF-12 act = activators of H. contortus DAF-12 nuclear receptor | HEK293 hcDAF-12 lit1-tk-luc reporter, luminescence; 0% DMSO, 100% Δ7-dafachronic acid | activation, % at 6.8 µM | 1.4% of 370,000 active | AID 652067;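 active = activation above the mean of all tested compounds plus 3 SD, cut at about 5.5% in these data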
DAX1 inh-1 = blocks DAX1 repression of SF-1 activated StAR promoter; HEK293T StAR-luciferase reporter, SF-1/DAX-1 repression relief; inhibition, % at 6.8 µM; 1.1% of 370,000 active;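 active = inhibition above the mean over all tested compounds plus 3 SD, cut at about 3.6% in these data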;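 also: higher inhibition means more luminescence from relief of DAX-1 repression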
Wee1 degr inh = blocks degradation of human Wee1 kinase; P30291; HeLa Luc-Wee1K328M stability, luciferase luminescence; 100% = proteasome inhibitor MG132 effect; reporter increase, % at 5 µM; 1.2% of 220,000 active;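 active = activation above the mean of all tested compounds plus 3 SD, set per screening run, cut at about 8.8% in these data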;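 also: cells exposed to compound for 20 h before luminescence read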
DAX1 inh-2 = inhibitors of human orphan nuclear receptor DAX1 (NR0B1); HEK293 Gal4-DAX1 luciferase reporter, luminescence; inhibition, % at 6.75 µM; 0.99% of 340,000 active; AID 504766;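 active = inhibition above the mean over all tested compounds plus 3 SD, cut at about 4.2% in these data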;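 also: inhibition shows as a rise in luminescence from relieved DAX1 repression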
Target sequence (P51843 207-470 limits assumed): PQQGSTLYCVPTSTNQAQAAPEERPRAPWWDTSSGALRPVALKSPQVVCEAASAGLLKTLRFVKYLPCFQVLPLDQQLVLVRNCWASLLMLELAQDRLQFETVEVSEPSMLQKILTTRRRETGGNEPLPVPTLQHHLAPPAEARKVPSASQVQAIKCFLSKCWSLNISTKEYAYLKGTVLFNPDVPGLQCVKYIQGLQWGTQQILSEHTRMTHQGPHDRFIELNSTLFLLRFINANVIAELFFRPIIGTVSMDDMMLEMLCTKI
ssDAF-12 act = S. stercoralis DAF-12 activation, primary screen; HEK293 ssDAF-12/GRIP1 lit1-tk-luc reporter, luminescence; % of 3 µM dafachronic acid response; 1% of 370,000 active; activation, % at 6.8 µM;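 active = activation above the mean over all tested compounds plus 3 SD, cut at about 0.9% in these data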
hgDAF12 agonist = activates the H. glycines DAF-12 receptor ligand-binding domain; activation, % at 6.8 µM; HEK293 GAL4-hgDAF12 UAS-luciferase reporter, agonist luminescence; normalized to butyrate control; AID 687014; 1.8% of 370,000 active;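 active = activation above a cutoff set at the mean of all screened compounds plus 3 SD, cut at about 10% in these data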
DAX1 inh confirm = NR0B1 (human) inhibition, confirmation. shares compounds with DAX1 inh-1. HEK293T StAR-promoter luciferase reporter, SF-1/DAX-1 repression. inhibition, % at 6.8 µM. 87% of 2,400 active;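 active = inhibition above the average of every tested compound plus 3 SD, cut at about 3.8% in these data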;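 also: active compounds raise luminescence by relieving repression of the StAR reporter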
SF1 mutant ctr = counter-screen for DAX1 inhibitors: nonselective inhibitors with SF-1 AF2 mutant | shares compounds with DAX1 inh-1 | HEK293 StAR-luciferase, luminescence | inhibition, % at 6.8 µM | 78% of 2,400 active | AID 652136;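 active = inhibition above the mean of all tested compounds plus 3 SD, cut at about 3% in these data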
A number is an active result; - = inactive; . = no result given.

SMILES	hcDAF-12 act	DAX1 inh-1	Wee1 degr inh	DAX1 inh-2	ssDAF-12 act	hgDAF12 agonist	DAX1 inh confirm	SF1 mutant ctr
COc1ccc(-c2cnc(C(N)=O)c(=O)[nH]2)cc1	-	-	.	-	-	-	.	.
C=C1CCCC2OC(CC3=CC4/C(C)=C/CC(C)CC(/C=C(\C)C(O)C5CC(O)C(O)C(CCC(O)/C=C/C(C)=C/CCC6=NCCC(C3)C64C)O5)OC(=O)CC3OC(C(O)C1)C(O)C3O)CC(O)C2O (configuration not stated)	5.8	7.9	.	.	-	-	11.4	-
Cc1ccc2nc(-c3ccc(Cl)cc3)c(CC3CCCCC3)n2c1	7.4	6.2	.	.	-	23	5.3	4.9
C/C(=N/NC(=O)c1ccco1)c1ccc(NC(=O)c2ccc(Br)o2)cc1	-	5.9	.	-	-	-	-	-
Cc1ccc(-c2csc(/C(C#N)=C(\O)CCl)n2)cc1	-	5.1	-	-	-	12	-	-
Cc1c(C(=O)NCCCN2CCCCC2)oc2ccc3c(c12)C(O)CC1(CCCCC1)O3 (configuration not stated)	-	5.7	.	-	-	-	-	-
N#CC12C(=O)NC(=O)C1(C#N)C21CCCC1 (configuration not stated)	-	-	.	-	-	-	.	.
CCCOc1ccc(C(=O)Nc2ccc3c(c2)OCO3)cc1	-	10.5	.	-	-	-	9.6	4.9
O=C(NNC(=S)Nc1cccc(Cl)c1)c1ccccc1	-	5.3	.	-	-	-	4.8	4.0
O=C(N/N=C/c1ccc(OC(=O)c2cccs2)cc1)c1ccccn1	-	6.9	.	-	-	-	8.1	4.7
Cc1ccc(NC(=O)COC(=O)Cc2c[nH]c3ccccc23)cc1	-	-	.	-	-	-	.	.
O=C1CCC[C@@H]2[C@@H](Cc3ccccc3)[C@H](N3CCN(c4ccccc4)CC3)C[C@@H]3CCN1[C@@H]32	-	-	.	-	-	-	.	.
C[C@H]1COc2cccc(N3CCCC3)c2S(=O)(=O)N1C	-	-	.	.	-	-	.	.
CCC(=O)C1CCCN(C(=O)c2ccc3nc(-c4cccc(OC)c4)oc3c2)C1 (configuration not stated)	-	7.0	.	-	-	-	8.3	5.7
COc1ccccc1-c1cccc(-c2nc(C(=O)N3CCCCC3)cc3c2[C@@H](CCO)N(S(=O)C(C)(C)C)C3)c1 (some centres not stated)	-	-	.	.	-	-	.	.
COc1ccccc1Cc1c(-c2ccccc2)nc2cc(C)c(Br)c(C)n12	-	-	.	.	-	-	.	.
CCOc1ccc(CCN2C(=S)N([C@@H](CC(C)C)CN3CCCC3CN3C(=S)NC[C@@H]3CC(C)C)C[C@@H]2Cc2ccccc2)cc1 (some centres not stated)	-	4.8	.	-	-	-	-	-
CCOC(=O)CSC1=C(C#N)C(c2ccc(Cl)cc2)CC(=O)N1 (configuration not stated)	-	-	-	-	-	-	.	.
O=C(NC1CCCCC1)C(c1ccc(F)cc1)N(Cc1ccco1)C(=O)Cn1nnc2ccccc21 (configuration not stated)	-	-	-	-	-	-	.	.
Cc1cc(N/N=C(/CCC(=O)O)C(=O)O)nc2ccccc12	-	-	-	-	-	-	.	.
CCOc1ccc(CN(C)CC(=O)Nc2cc(C)c(C)cc2[N+](=O)[O-])cc1	-	-	-	-	-	-	.	.
O=c1[nH]c(N/N=C\c2ccc3c(c2)OCO3)nc2ccccc12	-	4.9	-	-	-	13	6.5	3.3
Cc1cc(C(=O)Nc2cccnc2)no1	.	.	-	-	.	.	.	.
COc1ccc2nc(NC(=O)c3cccc(N4C(=O)CCC4=O)c3)sc2c1	-	-	.	-	-	-	.	.
Oc1ccc(C[C@H]2CNC(=S)N2CC2CCCN2C[C@H](Cc2ccccc2)N2C[C@H](Cc3ccc(O)cc3)N(CC3CCCCCC3)C2=S)cc1 (some centres not stated)	-	4.9	.	-	-	-	-	-
SMILES	hcDAF-12 act	DAX1 inh-1	Wee1 degr inh	DAX1 inh-2	ssDAF-12 act	hgDAF12 agonist	DAX1 inh confirm	SF1 mutant ctr
O=C(c1ccc2oc(CCCc3ccccc3)nc2c1)N1CCCC1	5.8	9.0	.	-	1.0	11	9.5	6.9
CN1CCC[C@H]1CCNc1ccc2c(=O)c3ccccc3n(C)c2c1	-	8.1	.	-	-	-	15	9.6
O=C(COc1cccc(Cl)c1Cl)Nc1ccc2c(c1)CCC2	-	-	-	-	-	-	.	.
CCN(C[C@H]1N[C@@](C)(C(=O)OC)[C@H]2C(=O)N(C)C(=O)[C@@H]12)S(=O)(=O)c1ccc(-c2ccccc2)cc1	-	-	.	-	-	-	.	.
O=C(CSc1nnc(NC(=O)c2ccccc2)s1)NCC1CCCO1 (configuration not stated)	-	6.2	.	-	-	-	4.2	4.3
O=c1c2ccccc2nc2n1CCC2	-	-	-	-	-	-	.	.
Cc1cc(C)cc(NC(=O)N2CCc3ccccc3C2)c1	-	-	.	-	-	-	.	.
O=C(CN1CCN(S(=O)(=O)c2ccc(Cl)cc2)CC1)NCC1(N2CCOCC2)CCCCC1	-	4.7	.	-	-	-	-	-
Cc1ccc(NC(=S)NC(=O)C2CCCC2)cc1C	-	4.6	.	-	-	10.5	5.3	4.8
CCCC(=O)N1CCCC(c2nc(-c3cccc(OC)c3)no2)C1 (configuration not stated)	-	4.6	-	4.7	-	12	12	5.7
COc1ccc(C(=O)NCCS(=O)(=O)NCCc2ccccc2)cc1	-	4.8	.	-	-	-	3.8	-
O=C(Nc1ccc2c(c1)CCC2)Nc1ccc(F)cc1F	-	5.5	.	-	-	11	9.9	6.9
O=C(NNC(=S)Nc1ccccc1Cl)c1ccccc1Cl	-	11	.	-	-	-	11	6.7
COc1ccc(Cc2nc3ccc(C(=O)N4CCCC4)cc3o2)cc1	-	8.3	.	-	1.1	11	9.2	3.4
Cc1ccccc1C1CC(c2ccccc2OC(F)F)Nc2ncnn21 (configuration not stated)	-	-	-	-	-	-	.	.
Cc1occc1C(=O)N/N=C/c1ccc[nH]1	-	5.2	.	-	-	11	-	-
CCCCOCCCNC(=O)C[C@@H]1C[C@@]2(C(=O)OCC)CCC=C2N(Cc2ccc3c(c2)OCO3)C1=O	-	-	.	.	-	-	.	.
Cc1cccc(OCCn2c(=O)n(C)c3ccccc32)c1	-	5.8	-	-	-	12.7	7.2	4.3
Fc1ccc(-c2nc3ccc(Br)cn3c2Cc2cccc(Cl)c2)cc1	-	-	.	.	-	-	.	.
CC(=Nc1ccccc1)C1=C(O)C(Cc2cccc(F)c2)NC1=O (configuration not stated)	-	6.0	.	-	-	-	25	-
CC(C)(C)c1ccc(-c2nnc(SCC(=O)NCC3CCCO3)n2N)cc1 (configuration not stated)	-	6.5	.	-	-	-	-	-
Cn1c2ccccc2c(=O)c2cc(NCCCN3CCOCC3)ccc21	-	5.1	.	-	-	11	15	10
O=C(/C=C/c1ccc(OC2CSC2)cc1)c1ccccc1	-	-	-	-	-	-	.	.
COc1ccc(N=[N+]([O-])c2ccc(OC)cc2)cc1	-	7.9	.	-	-	-	15.9	6.8
O=C(c1ccco1)N(Cc1cccnc1)C(c1ccccc1)c1nc2ccccc2[nH]1 (configuration not stated)	-	6.0	.	.	-	-	3.8	3.1
